Measurements taken from PubChem BioAssay AID1159580 (chemical genetic matrix, 2015).
Where “and” joins values, the source holds several entries; their conditions need not be identical. Equal entries are not always repeated. Out of some 5,500 compounds screened, about 2,000 (36%) were called active. Not shown: some 18% with an inconclusive outcome. No stated cut-off is given here; in the data, active means normalized growth mostly below about 0.91 (no sharp cut-off); inconclusive means no clear call, values can overlap the other calls; inactive means mostly above about 0.92. Some of the results follow.

Experiment: chemical genetic growth profiling, strain panel (AID 1159580);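 further: tested at 20 µM; growth read once vehicle control cultures reached saturation at 30 °C; 1 = growth at the plate median or of vehicle wells; lower values mean less growth of the strain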
Conditions: S. cerevisiae deletion strains, growth OD

Measured: normalized growth

CN(C)CCN(Cc1cccs1)c1ccccn1
inactive: locus YAL021C, strain ccr4, hits give low values 1 | locus YAL026C, strain drs2, hits give low values 1.01 | locus YAL030W, strain snc1, hits give low values 1 | locus YAL040C, strain CLN3, hits give low values 1.02 | locus YBL061C, strain skt5, hits give low values 1 | locus YBR009C, strain hhf1, hits give low values 0.996 | locus YBR021W, strain FUR4, hits give low values 1.01 | locus YBR023C, strain chs3, hits give low values 1.01 | locus YBR171W, strain sec66, hits give low values 1.01 | locus YBR229C, strain ROT2, hits give low values 1 | locus YBR231C, strain swc5, hits give low values 1.01 | locus YBR279W, strain paf1, hits give low values 1 | locus YCL011C, strain gbp2, hits give low values 1.01 | locus YCL016C, strain dcc1, hits give low values 1.01 | locus YCL029C, strain bik1, hits give low values 1.02 | locus YCL061C, strain MRC1 (second series), hits give low values 1.01 | locus YCL061C, strain MRC1, hits give low values 1.01 | locus YCL069W, strain vba3, hits give low values 1.01 | locus YCR088W, strain abp1, hits give low values 1.01 | locus YDL005C, strain med2, hits give low values 1.01 | locus YDL035C, strain GPR1, hits give low values 1 | locus YDL040C, strain nat1, hits give low values 1.01 | locus YDL074C, strain BRE1, hits give low values 0.974 | locus YDL101C, strain DUN1, hits give low values 0.99 | locus YDL134C, strain PPH21, hits give low values 1.02 | locus YDL185W, strain tfp1, hits give low values 1.02 | locus YDL192W, strain arf1, hits give low values 1.01 | locus YDR001C, strain nth1, hits give low values 1.01 | locus YDR069C, strain doa4, hits give low values 1 | locus YDR101C, strain arx1, hits give low values 0.957 | locus YDR137W, strain rgp1, hits give low values 1.03 | locus YDR150W, strain NUM1, hits give low values 1.02 | locus YDR159W, strain sac3, hits give low values 1.01 | locus YDR162C, strain NBP2, hits give low values 1.01 | locus YDR195W, strain ref2 0.999 | locus YDR297W, strain sur2, hits give low values 0.999 | locus YDR318W, strain mcm21, hits give low values 1.02 | locus YDR334W, strain swr1, hits give low values 1.02 | locus YDR335W, strain msn5, hits give low values 1.01 | locus YDR363W, strain ESC2, hits give low values 0.986 | locus YDR388W, hits give low values 1.02 | locus YDR392W, strain spt3, hits give low values 1.01 | locus YDR502C, strain sam2, hits give low values 1 | locus YEL003W, strain gim4, hits give low values 1.01 | locus YEL037C, strain rad23, hits give low values 1.01 | locus YEL061C, strain CIN8 (second series), hits give low values 1.01 | locus YEL061C, strain CIN8, hits give low values 1 | locus YER002W, strain NOP16, hits give low values 1.01 | locus YER015W, strain faa2, hits give low values 1 | locus YER016W, strain bim1, hits give low values 1.01 | locus YER110C, hits give low values 1.01 | locus YER111C, strain swi4, hits give low values 1.02 | locus YER155C, strain BEM2 (second series), hits give low values 1.01 | locus YER155C, strain BEM2, hits give low values 1.01 | locus YER167W, strain BCK2, hits give low values 1.01 | locus YFR010W, strain ubp6, hits give low values 1.01 | locus YGL078C, strain dbp3, hits give low values 1.01 | locus YGL086W, strain mad1, hits give low values 0.982 | locus YGL167C, strain pmr1, hits give low values 1.01 | locus YGL173C, strain kem1, hits give low values 1.01 | locus YGL227W, strain vid30, hits give low values 1.01 | locus YGL240W, strain doc1, hits give low values 1.02 | locus YGL248W, strain PDE1, hits give low values 0.993 | locus YGL253W, strain hxk2, hits give low values 1.02 | locus YGR078C, strain PAC10, hits give low values 1.01 | locus YGR135W, strain pre9, hits give low values 1.05 | locus YGR229C, strain SMI1, hits give low values 0.996 | locus YGR252W, strain gcn5, hits give low values 1.07 | locus YHR013C, strain ard1, hits give low values 0.993 | locus YHR027C, strain rpn1, hits give low values 1 | locus YHR030C, strain SLT2, hits give low values 1.01 and 0.934 | locus YHR079C, strain IRE1 (second series), hits give low values 1.01 | locus YHR079C, strain IRE1, hits give low values 0.98 | locus YHR094C, strain hxt1, hits give low values 1.01 | locus YHR129C, strain ARP1, hits give low values 1.01 | locus YHR142W, strain chs7, hits give low values 1.01 | locus YHR200W, strain rpn10, hits give low values 1.01 | locus YIL066C, strain RNR3, hits give low values 1.01 | locus YIL073C, strain SPO22, hits give low values 1.07 | locus YIL125W, strain kgd1, hits give low values 0.993 | locus YIR030C, strain dcg1, hits give low values 1.01 | locus YJL092W, strain hpr5, hits give low values 1 | locus YJL095W, strain BCK1 (second series), hits give low values 1.01 | locus YJL095W, strain BCK1, hits give low values 0.993 and 0.95 | locus YJL115W, strain asf1, hits give low values 1.03 | locus YJL129C, strain trk1, hits give low values 1 | locus YJL134W, strain LCB3, hits give low values 1.01 | locus YJL154C, strain vps35, hits give low values 1.01 | locus YJL164C, strain tpk1, hits give low values 1 | locus YJL166W, strain qcr8, hits give low values 1 | locus YJL168C, strain set2, hits give low values 1.01 | locus YJL187C, strain SWE1 (second series), hits give low values 0.998 | locus YJL187C, strain SWE1, hits give low values 1 | locus YJR043C, strain POL32, hits give low values 1.01
